Where “and” joins values, the source holds several entries; their conditions need not be identical. Identical values can stand only once. Inconclusive results are not listed. Some structures have more than one record in an assay (separate samples or runs), and their calls can disagree. Calls of active or inactive are those of the source. How the source made its calls: active means hit-call score of the fitted dose curve at least 0.9, where 1 is the maximum; inconclusive means response in the unintended direction; inactive means score below 0.9.

A short description of test [1]: TOX21_p53_BLA_p2_viability: Viability Assessment in the Tox21 HCT-116 p53 Agonism Beta-lactamase Assay, Phase 2 (AID 2283591).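 Further: compound exposure lasted 16 h at 37 °C; actives lower the ATP signal meaning cytotoxicity.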 The method in brief: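 Cytotoxicity readout: CellTiter-Glo ATP luminescence, 30 min at room temperature, after the beta-lactamase read. Cells were HCT116 exposed 16 h at 37C to compounds pin-transferred at 217-fold dilution from DMSO stocks.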

In test [2] the target is Cellular tumor antigen p53 (Homo sapiens) (UniProt P04637). The experiment in a line: TOX21_p53_BLA_p2_ratio: Tox21 HCT-116 p53 Agonism Beta-lactamase Assay, Ratio, Phase 2 (AID 2283592). The method in brief:
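HCT116 cells carrying a p53-responsive beta-lactamase reporter were plated, incubated 5 h at 37C, then dosed with compounds in DMSO (217-fold dilution) for 16 h. CCF4-AM substrate was added for 2 h at room temperature; the 460/530 nm emission ratio gave gain-of-signal activity relative to DMSO.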

A short description of test [3]: TOX21_p53_BLA_p3_viability: Viability Assessment in the Tox21 HCT-116 p53 Agonism Beta-lactamase Assay, Phase 3 (AID 2283593).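 Further: cells exposed to compound for 16 h before reading.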 The procedure, abridged:
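Cellular ATP was quantified by CellTiter-Glo luminescence, read after 30 min at room temperature. Beforehand, HCT116 cells (4000/well) received compound 5 h post-seeding, 217-fold diluted from DMSO, then incubated 16 h at 37C.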

In test [4] the target is Cellular tumor antigen p53 (Homo sapiens) (UniProt P04637). In words: TOX21_p53_BLA_p3_ratio: Tox21 HCT-116 p53 Agonism Beta-lactamase Assay, Ratio, Phase 3 (AID 2283596). The procedure, abridged: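 HCT116 p53-bla cells (4000/well) given compound in DMSO (217-fold dilution) after 5 h, incubated 16 h at 37C. CCF4-AM substrate 2 h at room temperature; 460/530 nm emission ratio, gain fitted against DMSO.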
Cellular tumor antigen p53 (Homo sapiens), sequence (P04637 whole entry, looked up): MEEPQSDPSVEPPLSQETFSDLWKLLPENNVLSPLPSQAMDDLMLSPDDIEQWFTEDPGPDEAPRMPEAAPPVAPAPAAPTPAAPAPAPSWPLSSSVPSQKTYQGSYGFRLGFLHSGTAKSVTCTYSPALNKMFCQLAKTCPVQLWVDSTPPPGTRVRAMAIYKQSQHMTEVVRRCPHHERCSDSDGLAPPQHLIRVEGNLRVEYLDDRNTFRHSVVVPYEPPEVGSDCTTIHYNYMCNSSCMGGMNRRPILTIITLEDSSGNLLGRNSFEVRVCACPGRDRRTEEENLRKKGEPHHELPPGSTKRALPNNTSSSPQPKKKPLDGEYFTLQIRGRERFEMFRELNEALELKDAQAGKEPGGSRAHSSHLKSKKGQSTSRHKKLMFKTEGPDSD

Test [5] can be described thus: TOX21_p53_BLA_p4_viability: Viability Assessment in the Tox21 HCT-116 p53 Agonism Beta-lactamase Assay, Phase 4 (AID 2283597).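 Further: hits lower the luminescence signal meaning cytotoxicity.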 The method in brief:
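HCT116 p53-bla cells (4000/well) rested 5 h at 37C, then received compounds in DMSO (217-fold dilution) for 16 h at 37C, 5% CO2. CellTiter-Glo was added after the CCF4-AM read, and luminescence was read after 30 min at room temperature.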

In test [6] the target is Cellular tumor antigen p53 (Homo sapiens) (UniProt P04637). The experiment in a line: TOX21_p53_BLA_p5_ratio: Tox21 HCT-116 p53 Agonism Beta-lactamase Assay, Ratio, Phase 5 (AID 2283599). The method in brief: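 Beta-lactamase reporter ratio (blue 460 nm over green 530 nm, 405 nm excitation) after 2 h CCF4-AM loading, in HCT-116 cells exposed 16 h at 37 C to compounds pinned at 217-fold dilution. Increases relative to DMSO baseline scored.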

Test [7] can be described thus: TOX21_p53_BLA_p5_viability: Viability Assessment in the Tox21 HCT-116 p53 Agonism Beta-lactamase Assay, Phase 5 (AID 2283600). The method in brief:
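Cells were plated at 4000/well, rested 5 h at 37C, then given compounds in DMSO (217-fold dilution) for 16 h at 37C, 5% CO2. Following the CCF4-AM beta-lactamase read, CellTiter-Glo was added and luminescence was read after 30 min at room temperature.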

In test [8] the target is Cellular tumor antigen p53 (Homo sapiens) (UniProt P04637). In words: TOX21_p53_BLA_p4_ratio: Tox21 HCT-116 p53 Agonism Beta-lactamase Assay, Ratio, Phase 4 (AID 2283601). The procedure, abridged: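 Signal is the blue/green (460nm/530nm) ratio of cleaved versus uncleaved CCF4-AM substrate, read after 2 h substrate loading. Cells were HCT116 carrying the p53-responsive beta-lactamase reporter, dosed 16 h at 37C, 5% CO2; CellTiter-Glo measured in parallel.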

Regarding `Cc1ccccc1`, the outcome in test [1], in test [2], in test [3], in test [4], in test [5] and in test [6] was inactive. Further, in test [7], the outcome was inactive.

What is called AC50 is the midpoint of the concentration-response curve, whichever way the signal moves. `Clc1ccc(CCC(Cn2ccnc2)Sc2c(Cl)cccc2Cl)cc1` (centres undefined): the molecule was called inactive in test [1], in test [2], in test [3], in test [5], in test [6] and in test [7]. In test [8], the outcome was inactive. Further, the AC50 in test [4] is 15.9 µM (active).

As to `CC(C)CON=O`, the molecule was classed as inactive in test [1], in test [2], in test [3], in test [4], in test [5] and in test [6]. Further, the outcome in test [7] and in test [8] was inactive.

For the molecule `c1ccoc1`, the molecule was classed as inactive in test [1], in test [2], in test [3], in test [4], in test [5] and in test [6]. Moreover, the molecule was called inactive in test [7].

With `CC(C)N(C(=O)SCC(Cl)=CCl)C(C)C`, the molecule was called inactive in test [1], in test [2], in test [3], in test [4], in test [5] and in test [6]. Moreover, the outcome in test [7] was inactive.

As for `O=C1c2ccccc2C(=O)C1C(=O)C(c1ccccc1)c1ccccc1`, the result in test [1], in test [3], in test [4], in test [6] and in test [7] was inactive. Moreover, the AC50 was 37.1 µM (active) in test [2], 44 µM (active) in test [5] and 36.6 µM (active) in test [8].

Turning to `Oc1cc(Cl)c(Cl)c(Cl)c1`, the half-maximal activity concentration (AC50) is 44.1 µM (active) in test [1]; 10.2 µM (active) in test [2]; 17.3 µM (active) in test [4]; 69.4 µM (active) in test [5]; 13.2 µM (active) in test [6]; 37.5 µM (active) in test [8]. The molecule was called inactive in test [3] and in test [7].

With `O=C(N/N=C/c1ccc([N+](=O)[O-])o1)c1cc([N+](=O)[O-])cc([N+](=O)[O-])c1O`, the result in test [1], in test [2], in test [3], in test [4], in test [6] and in test [7] was inactive. Further, in test [8], the result was inactive. Besides, the concentration at half-maximal activity (AC50) in test [5] was 23 µM (active).

`CC(Cl)C(=O)O` (centres undefined): the call in test [1], in test [2], in test [3], in test [4], in test [5] and in test [6] was inactive. Also, the call in test [7] was inactive.

`CC(C)[C@@]1(NC(=O)[C@@H]2C[C@@H]3c4cccc5[nH]cc(c45)C[C@H]3N(C)C2)O[C@@]2(O)[C@@H]3CCCN3C(=O)[C@H](Cc3ccccc3)N2C1=O`: the call in test [1], in test [2], in test [3], in test [4], in test [5] and in test [6] was inactive. The result in test [7] and in test [8] was inactive. Besides, in test [5], the AC50 was 33.9 µM (active).

Take `C[C@]12CC[C@@H]3c4ccc(OC(=O)N(CCCl)CCCl)cc4CC[C@H]3[C@@H]1CC[C@@H]2OP(=O)(O)O`: the result in test [1], in test [3], in test [5] and in test [7] was inactive. For the same molecule, the AC50 is 8.82 µM (active) and 26.6 µM (active) in test [2]; 7.01 µM (active) and 23.1 µM (active) in test [4]; 7.78 µM (active) and 24.6 µM (active) in test [6].

On to `C=CC(=O)OCCN(C)C`, for which the molecule was classed as inactive in test [1], in test [2], in test [3], in test [4], in test [5] and in test [6]. Moreover, in test [7], the outcome was inactive.

With `N#CC(C#N)=C(C#N)C#N`, the result in test [1], in test [2], in test [3] and in test [4] was inactive.

As for `c1ccc2c(c1)[nH]c1cnccc12`, the molecule was called inactive in test [1], in test [2], in test [3], in test [5] and in test [6]. Further, the AC50 in test [4] is 46.1 µM (active).

Turning to `Nc1c(Br)cc([N+](=O)[O-])cc1[N+](=O)[O-]`, the molecule was classed as inactive in test [1], in test [2], in test [3], in test [4] and in test [5].

Consider `CC(=O)C(Cl)(Cl)Cl`, for which the molecule was called inactive in test [1], in test [3], in test [5], in test [7] and in test [8]. The figures for the AC50 in test [2], in test [4] and in test [6] were 1.29 µM (active), 0.778 µM (active) and 1.52 µM (active), respectively.

For the molecule `CCNc1nc(NC(C)C)nc(OC)n1`, the molecule was classed as inactive in test [1], in test [2], in test [3], in test [4], in test [5] and in test [6]. Besides, the outcome in test [7] was inactive.

On to `CC(O)CN1CCN(CC(=O)[O-])CCN(CC(=O)[O-])CCN(CC(=O)[O-])CC1.[Gd+3]` (centres undefined), for which the molecule was classed as inactive in test [1], in test [2], in test [3], in test [4], in test [5] and in test [6]. Also, the molecule was classed as inactive in test [7] and in test [8].

Consider `C1CN(P2(N3CC3)=NP(N3CC3)(N3CC3)=NP(N3CC3)(N3CC3)=N2)CCO1` (centres undefined), for which the molecule was classed as inactive in test [1], in test [2], in test [3], in test [5], in test [6] and in test [7]. Also, in test [8], the outcome was inactive. Further, the half-maximal activity concentration (AC50) in test [4] was 23 µM (active).

For the molecule `CN1C[C@@H](NS(=O)(=O)N(C)C)C[C@@H]2c3cccc4c3c(cn4C)C[C@H]21`, the result in test [1], in test [2], in test [3], in test [4], in test [5] and in test [6] was inactive. The outcome in test [7] and in test [8] was inactive.

For `CCCCCl`, the result in test [1], in test [2], in test [3], in test [4], in test [5] and in test [6] was inactive. Besides, the molecule was classed as inactive in test [7] and in test [8].

`Clc1ccc(CSC(Cn2ccnc2)c2ccc(Cl)cc2Cl)cc1` (centres undefined): the molecule was called inactive in test [1], in test [3], in test [4], in test [5], in test [6] and in test [7]. Also, the half-maximal activity concentration (AC50) in test [2] was 17.7 µM (active); in test [8], 15.4 µM (active).

On to `CCCCCCCCCCCC[N+](C)(C)CCOc1ccccc1`, for which the AC50 in test [1] was 28.1 µM (active) and 30.3 µM (active); in test [2], 33.3 µM (active) and 40.8 µM (active); in test [3], 53 µM (active) and 22.3 µM (active); in test [4] it was 84.4 µM (active) and 43.8 µM (active); in test [5], 37.5 µM (active) and 16.3 µM (active); in test [6], 85.4 µM (active) and 44.8 µM (active). In addition, the concentration at half-maximal activity (AC50) in test [7] was 54.3 µM (active) and 33.6 µM (active); in test [8], 36.1 µM (active).

Source of the values: PubChem BioAssay (EPA / NIEHS).
